# Measurements: PubChem BioAssay AID1851 (National Center for Advancing Translational Sciences (NCATS), 2009)
# Hit rate of the full screen: of about 16,000 compounds, about 4,000 (25%) were called active. Inconclusive results (about 26%) are left out. Calls come from the whole dose curve; as a rule, active = well fitted curve in the direction sought with a large enough effect; inconclusive = small, poorly fitted or top-dose-only effect, or effect the other way; inactive = no such curve, though single readings can be large or run the other way. Only a sample is shown.
# Target: Cytochrome P450 2C9 (Homo sapiens) (UniProt P11712)
# Sequence (P11712 whole entry, looked up): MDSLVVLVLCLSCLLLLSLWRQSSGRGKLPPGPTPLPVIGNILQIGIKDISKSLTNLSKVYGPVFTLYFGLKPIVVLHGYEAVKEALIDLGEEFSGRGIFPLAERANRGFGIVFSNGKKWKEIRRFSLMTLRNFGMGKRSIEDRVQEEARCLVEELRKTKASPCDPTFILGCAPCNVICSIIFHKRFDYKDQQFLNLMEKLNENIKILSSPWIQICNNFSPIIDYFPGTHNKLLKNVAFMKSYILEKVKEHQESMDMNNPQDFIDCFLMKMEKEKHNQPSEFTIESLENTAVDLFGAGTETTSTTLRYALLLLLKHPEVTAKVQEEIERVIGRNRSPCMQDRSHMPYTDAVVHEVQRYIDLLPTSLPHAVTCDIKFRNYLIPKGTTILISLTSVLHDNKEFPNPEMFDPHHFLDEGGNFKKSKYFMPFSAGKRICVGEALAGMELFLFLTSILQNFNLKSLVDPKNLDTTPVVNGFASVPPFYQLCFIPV
# Experiment: Cytochrome panel assay with activity outcomes
# Settings: recombinant CYP, pro-luciferin dealkylation, luminescence, p450-cyp2c9; series mostly up to 57.1 µM; activity, negative = inhibition: at the top concentration
# % is set by controls: 0 for no effect and ±100 for the full control effect.
SMILES,"activity, negative = inhibition",AC50
CC(C)N(C(=O)CSc1nc2ccccc2n1-c1ccccc1)C(C)C,–,15.8 µM (active)
CCOc1ccc(Cc2nccc3cc(OCC)c(OCC)cc23)cc1OCC,–,3.98 µM (active)
Cc1ccc([C@@]2(C)CC/C(=N/N=C3\CC[C@](C)(c4ccc(C)c(C)c4)c4cc(C)c(C)cc43)c3cc(C)c(C)cc32)cc1C,-6.14% [at 11.4 µM] (inactive),–
Cc1cccc[n+]1CC(=O)Nc1ccc([N+](=O)[O-])cc1Cl,18% (inactive),–
COc1ccc([C@@H](Nc2ccccn2)c2cc(C(C)(C)C)cc(C(C)(C)C)c2O)cc1,–,2.51 µM (active)
O=C1CCCc2ccccc2N1Cc1ccccc1Cl,–,10 µM (active)
Cn1cccc1C(=O)N1CCC[C@@]2(CCN(c3ccccn3)C2)C1,3.61% (inactive),–
CCCC[C@@H]1C[C@H]1C(NC(=O)c1ccccc1)c1ccccc1C(F)(F)F (some centres not stated),–,1.26 µM (active)
CCC/C=C(\CCC)C(NC(=O)c1ccc(C(F)(F)F)cc1)c1ccc(C(F)(F)F)cc1 (configuration not stated),-1.68% (inactive),–
CCCNC(=O)c1cc2c(C(F)(F)F)nn(C)c2s1,-27.8% (inactive),–
CCCS(=O)(=O)N1CCCC(C(=O)N2CCN(C(=O)OCC)CC2)C1 (configuration not stated),-19.7% (inactive),–
C[C@H]1/C=C\CC(=O)OC[C@H](C)C(=O)N2CCC[C@@H]2C(=O)OC1,4.32% [at 11.4 µM] (inactive),–
COc1ccc(-n2c(=O)[nH]cc(C(=O)Nc3ccc4c(c3)OCCO4)c2=O)cc1,–,7.08 µM (active)
CCOC(=O)N1CCN(C(=O)C(C)SCc2ccccc2)CC1 (configuration not stated),–,3.55 µM (active)
COc1cccc(C=NC=Nc2cccc(OC)c2)c1,22.6% (inactive),–
C[C@@H](C(=O)NCCc1c[nH]c2ccccc12)[C@H]1C[C@]1(C)[C@H](NC(=O)OCc1ccccc1)c1ccccc1,–,0.631 µM (active)
CN(C/C=C\c1ccccc1)Cc1cccc2ccccc12,-24.2% [at 25.6 µM] (inactive),–
Cc1ccccc1-c1nc(-n2ccnc2)c2ccccc2n1,-7.55% [at 2.29 µM] (inactive),–
CCOc1ccccc1NC(=O)CSc1nnc(-c2cnccn2)n1C,-16% (inactive),–
COc1ccc(N2CCN(C(=S)Nc3cc(C)cc(C)c3)CC2)cc1,-13.1% (inactive),–
Cc1cnc(CNc2ncnc3ccc(-c4ccccc4C)cc23)cn1,0.0371% [at 2.29 µM] (inactive),–
COCCn1c(=O)c(-c2cccs2)nc2cnc(N(C)C)nc21,-15.4% (inactive),–

SMILES,"activity, negative = inhibition",AC50
C[N+]1(CCCC[N+]2(C)CCCCCCC2)CCCCCCC1,-4.37% [at 11.4 µM] (inactive),–
CC(C)(C)c1cc2cccnc2n1Cc1ccccc1,1.4% (inactive),–
CCOC(=O)n1c(=O)n(Cc2ccccc2Cl)c2ccccc21,–,8.91 µM (active)
COC(=O)[C@H](C)[C@H]1C[C@]1(C)[C@H](NC(=O)OCc1ccccc1)c1ccccc1,–,2 µM (active)
O=C(NCCCN1CCCC1=O)Nc1ccc(F)c(Cl)c1,-29.7% (inactive),–
Cc1cccc(NC(=O)c2ccc([N+](=O)[O-])o2)n1,-15.3% (inactive),–
Cc1cc(Br)ccc1NC(=O)CCSc1ccccc1,–,8.91 µM (active)
COc1cccc(-c2nccc(N(C)Cc3ccco3)n2)c1,2.63% [at 2.29 µM] (inactive),–
Cc1cnc(CNc2ncncc2-c2cccc(C#N)c2)cn1,-1.84% [at 2.29 µM] (inactive),–
Nc1nc(Cl)cc(N2CCOCC2)n1,6.83% (inactive),–
CCNc1ncc2nc(C)c(=O)n(Cc3cccs3)c2n1,-3.88% (inactive),–
CCN1C(=O)[C@H]2[C@H]3[C@H](O)[C@H](O)C/C(=N/NC(=O)OCc4ccccc4)[C@H]3CC[C@@H]2C1=O,-10.2% [at 11.4 µM] (inactive),–
Cc1ccccc1OCC(=O)OC1CCN(C)CC1,-10.2% (inactive),–
CC(=O)SCC[N+](C)(C)C,9.28% (inactive),–
CCOC(=O)Cc1csc(NC(=O)c2ccc(Cl)nc2)n1,–,11.2 µM (active)
CCCCNC(=O)C1CCN(Cc2ccccn2)CC1,-9.44% (inactive),–
CN(C)Cc1ccccc1-c1nc(NCc2ccccc2)c2ccccc2n1,-6.5% [at 2.29 µM] (inactive),–
N#Cc1cccc(-c2nc(NCc3cccs3)c3ccccc3n2)c1,-13.5% [at 2.29 µM] (inactive),–
C[C@@]1(C(=O)O)NCCc2cc(O)c(O)cc21,-29% (inactive),–
N#Cc1cccc(-c2cc(-n3ccnc3)ncn2)c1,-5.24% [at 2.29 µM] (inactive),–
CCOC(=S)SCC(=O)O,4.25% [at 11.4 µM] (inactive),–
OCCNc1nc2ccccc2[nH]1,-17.9% (inactive),–

SMILES,"activity, negative = inhibition",AC50
CCCCC1CCC(c2nc(-c3ccccn3)no2)CC1 (configuration not stated),–,14.1 µM (active)
CCc1cc2c(Sc3nc4ccccc4s3)ncnc2s1,–,11.2 µM (active)
COc1ccccc1C(=O)O/N=C1/CCCc2c1ccc(OC)c2[N+](=O)[O-],–,12.6 µM (active)
Cc1c(Cl)c([N+](=O)[O-])nn1Cc1ccc(C(=O)N/N=C\c2cccc(Br)c2)o1,–,5.62 µM (active)
CCN1C(=O)C(CC(=O)Nc2ccc(Br)cc2)N(CCCc2ccccc2)C1=S (configuration not stated),–,0.708 µM (active)
Cn1c(=O)[nH]c2ncn(C)c2c1=O,4.36% (inactive),–
CC(=O)c1ccc(NC(=O)C(Cc2ccccc2)NC(=O)c2ccco2)cc1 (configuration not stated),–,14.1 µM (active)
Cc1cc2c(=O)[nH]c(N)nc2nc1C,0.234% [at 11.4 µM] (inactive),–
Cc1ccc(NC(=O)CN2CCC(NC(=O)Cc3ccccc3)CC2)cc1C,–,15.8 µM (active)
O=C(N/N=C1/C[C@@H](O)[C@@H](O)[C@@H]2[C@H]3C(=O)N(c4ccc(F)cc4F)C(=O)[C@@H]3CC[C@@H]12)OCc1ccccc1,-1.14% [at 11.4 µM] (inactive),–
COC(=O)[C@@]1(Cc2ccccc2)[C@H]2c3cc(C(=O)N4CCCC4)n(Cc4c(CO)[nH]cc(C)c4=O)c3C[C@H]2CN1C(=O)c1ccccc1,–,1 µM (active)
N[C@H](CCCC(=O)O)C(=O)O,-23.2% (inactive),–
OCCCSCCO,11.5% [at 11.4 µM] (inactive),–
COc1cccc(Cn2c(=O)c(-c3ccccc3)nc3cnc(OC)nc32)c1,–,12.6 µM (active)
Cc1ccc(C)c(NC(=O)c2ncn[nH]2)c1,-17.4% (inactive),–
CN1CCN(CCCNC(=O)C2CCN(c3nnc(-n4cccc4)s3)CC2)CC1,2.31% (inactive),–
Cc1ccc(NC(=O)NNC(=O)C2CC(c3cccnc3)=NO2)cc1 (configuration not stated),-11.6% (inactive),–
CC(C)c1ccc(NC(=O)N(CCc2nc3ccccc3[nH]2)C2CCCC2)cc1,–,7.94 µM (active)
COc1ccc(O[C@H]2C=C[C@@H](c3ccccc3)O[C@H]2CO/N=C2/c3cc(OC)ccc3O[C@@H](c3cccc(OC)c3)[C@H]2O)cc1,–,3.16 µM (active)
COc1ccc(CNc2ncncc2-c2cccc(C#N)c2)c(OC)c1,-28.7% [at 2.29 µM] (inactive),–
Cc1ccc(-c2csc(C(C#N)=C3CCCC3)n2)cc1,–,11.2 µM (active)
COc1ccc(C2C(=O)N(CCc3ccccc3)CC(=O)N2C2CCCC2)cc1 (configuration not stated),–,22.4 µM (active)

SMILES,"activity, negative = inhibition",AC50
O=C(c1cnccn1)N1CCC2(CCCN(Cc3nccs3)C2)CC1,–,15.8 µM (active)
CCN1CCN(CCCNC(=O)C(NC(=O)C2CCC(C)CC2)C(C)C)CC1 (configuration not stated),-8.03% (inactive),–
CCn1c(SCc2cccc(C)c2)nnc1-c1ccc(C)cc1,-21.7% (inactive),–
Cn1nc(C(F)(F)F)c(/C=N/OC(=O)c2ccccc2Cl)c1SCc1ccc(Cl)cc1,–,3.98 µM (active)
Cc1cc(C)c2c(=O)[nH]c(SCC(=O)N(C)C)nc2n1,-5.89% (inactive),–
CCc1ccc(OCC(=O)NNC(=O)CSc2ncnc3sc(C)c(C)c23)cc1,13.8% (inactive),–
OC1CC2CC[C@H](C1)N2CCCN1c2ccccc2Sc2ccc(Cl)cc21 (some centres not stated),8.65% [at 11.4 µM] (inactive),–
O=C(/C=C\c1ccccc1)c1ccccc1O,-9.15% [at 11.4 µM] (inactive),–
O=[N+]([O-])C1=CC=C2C(=NC3(CCCCC3)N2O)C1=NC1CCCCC1,–,3.55 µM (active)
Cc1cc2c(c(=O)o1)[C@@H](O)[C@H]1O[C@@H]1C2=O,-1.55% [at 11.4 µM] (inactive),–
CS(=O)(=O)N1CCC2(CCCN(c3ccncc3)C2)CC1,–,0.0794 µM (active)
CC(C)CC(C(=O)OCC(=O)Nc1ncc(Cl)cc1Cl)N1C(=O)c2ccccc2C1=O (configuration not stated),–,7.08 µM (active)
CCCCOc1ccc(CNn2c(C)nc3ccccc3c2=O)cc1,–,4.47 µM (active)
O=C(O)C[C@H]1OCC=C2C[N@@+]3([O-])CC[C@]45c6ccccc6N[C@@H]4[C@@H]1[C@H]2C[C@H]53,5.86% [at 11.4 µM] (inactive),–
COc1ccc(OC)c(C2N(c3cc(C)on3)C(=O)C3CCCN32)c1 (configuration not stated),-0.725% (inactive),–
COc1ccc(S(N)(=O)=O)cc1C(=O)NCCCN1CCN(c2ccc(C)cc2)CC1,-17.8% (inactive),–
CC1CCCN(CCCNC(=O)C2CC(=O)N(c3ccc(F)c(Cl)c3)C2)C1 (configuration not stated),17.6% (inactive),–
COC(=O)CCC(=O)Nc1cccc2ccccc12,9.84% (inactive),–
O=C(O)C1(Nc2ccc(Cl)cc2)CCCC1,-21.4% [at 11.4 µM] (inactive),–
CC1CC(C)CN(CCCNC(=O)C2CCCN(c3nnc(N4CCCC4=O)s3)C2)C1 (configuration not stated),-3.57% (inactive),–
Cc1cccc(CCNc2nc3ccccc3n3nnnc23)c1,-13.9% (inactive),–
